# Source: PubChem (National Center for Advancing Translational Sciences (NCATS))
# TDP1 block: qHTS Assay for Inhibitors of Tyrosyl-DNA Phosphodiesterase (TDP1); Tyrosyl-DNA phosphodiesterase 1 (Homo sapiens), Q9NUW8; recombinant TDP1, AlphaScreen DNA substrate cleavage; Potency, µM (highest dose often 130 µM), without a hit: at the top dose activity change, negative = inhibition, most hits filed as inhibitors; 350,000 tested, 0.28% active; further: potency means the concentration at half of the fitted maximal effect; on the % scale 0 is the no-effect control and ±100 the full control effect; nearly all actives have a fitted effect of over 40% in size
# Target sequence (Q9NUW8 whole entry, looked up): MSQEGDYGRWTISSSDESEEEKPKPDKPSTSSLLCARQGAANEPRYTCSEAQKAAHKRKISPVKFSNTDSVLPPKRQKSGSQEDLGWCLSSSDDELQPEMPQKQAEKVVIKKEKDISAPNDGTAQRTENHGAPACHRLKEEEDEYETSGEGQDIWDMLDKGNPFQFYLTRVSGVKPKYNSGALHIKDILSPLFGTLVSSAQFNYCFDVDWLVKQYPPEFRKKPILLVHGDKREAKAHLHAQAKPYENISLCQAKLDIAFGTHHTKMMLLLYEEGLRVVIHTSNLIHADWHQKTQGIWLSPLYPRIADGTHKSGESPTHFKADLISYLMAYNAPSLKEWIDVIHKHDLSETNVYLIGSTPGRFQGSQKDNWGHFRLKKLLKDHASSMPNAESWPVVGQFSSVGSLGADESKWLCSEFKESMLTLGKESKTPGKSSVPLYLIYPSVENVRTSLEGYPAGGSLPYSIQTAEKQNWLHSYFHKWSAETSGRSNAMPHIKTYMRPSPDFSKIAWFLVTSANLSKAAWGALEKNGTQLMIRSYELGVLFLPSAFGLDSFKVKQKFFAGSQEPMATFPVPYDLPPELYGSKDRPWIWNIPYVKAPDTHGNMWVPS
#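 AlphaScreen read-out: signal falls as enzyme removes the 3' tyrosine-FITC from a 5'-biotinylated DNA oligo (15 nM, 5 min, RT). Enzyme was E. coli-made recombinant Tdp1 at 1 nM, exposed to compound for 15 min beforehand; beads 10 ug/ml, 10 min.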
# DT40 TDP1 CPT: qHTS for Inhibitors of human tyrosyl-DNA phosphodiesterase 1 (TDP1): qHTS in cells in presence of CPT; 420,000 tested, 12% active; Potency, µM (top dose mostly 46.2 µM), for the others: top-dose activity change, negative = growth inhibition, usual class: inhibitors; chicken DT40 Tdp1-/-;hTDP1 cells + 20 nM CPT, ATP luminescence, 48 h; AID 686979, 2013; further: potency means the concentration at half of the fitted maximal effect; on the % scale 0 is the no-effect control and ±100 the full control effect; nearly all actives have a fitted effect of over 55% in size
#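 Chicken DT40 Tdp1-/- cells stably complemented with human TDP1 were seeded at 400 cells/well in medium containing 20 nM camptothecin, exposed to pin-transferred compounds, and grown at 37 °C for at least 48 hr. Viability was read as ATP luminescence.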
# TGFb SMAD3 inh: qHTS for Inhibitors of TGF-b; HepG2 CAGA-GFP TGF-b/SMAD3 reporter, GFP fluorescence, 18 h; TGF-beta stimulated, 500 pg/mL final; Potency, µM (doses to about 46.1 µM), for the others: top-dose activity, negative = inhibition, hits mostly inhibitors; 410,000 tested, 1.2% active; further: potency means the concentration at half of the fitted maximal effect; on the % scale 0 is the no-effect control and ±100 the full control effect; nearly all actives have a fitted effect of over 65% in size
#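 HEPG2 CAGA-GFP cells (1000/well, DMEM with 1% FBS) were pre-incubated 2 h at 37 degrees C, given compound by pin tool, then stimulated with TGF-beta at 500 pg/mL final for 18 h before per-cell GFP fluorescence imaging.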
# IL1B secr inh: qHTS for Inhibitors of Inflammasome Signaling: IL-1-beta AlphaLISA Primary Screen | THP-1 LPS/ATP IL-1B secretion, AlphaLISA, 16 h; stronger effect = lower value | activity change, % at 57.5 µM | 360,000 tested, 4.7% active; in the data active means activity change below about -50%; inconclusive means mostly about -30% to -49%; further: on the % scale 0 is the no-effect control and ±100 the full control effect
#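 Secreted IL-1B measured by AlphaLISA bead assay after 16 h compound exposure of THP-1 cells; compounds (final up to 57.5 uM) added 1 h before LPS (250 ng/mL) and ATP (1.25 mM) stimulation; lower signal means less secretion.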
# HepG2 tox: qHTS for Inhibitors of TGF-b: Cytotox Counterscreen; 410,000 tested, 0.76% active; HepG2 CAGA-GFP viability, ATP luminescence, 18 h; Potency, µM (doses to about 46.1 µM), inactives show at the top dose activity change, negative = cytotoxicity, actives largely listed as cytotoxic; further: potency means the concentration at half of the fitted maximal effect
#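 CellTiter-Glo luminescence gave cytotoxicity after 18 hours at 37 degrees C. The cells were HepG2 CAGA-GFP in 1% FBS DMEM, stimulated with 500 pg/mL TGF-beta after compound addition. %Activity was normalised to no-cell wells (complete cell-killing) and DMSO (no toxicity), and curves were fitted and classified.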
# TDP1 cell noCPT: qHTS for Inhibitors of human tyrosyl-DNA phosphodiesterase 1 (TDP1): qHTS in cells in absence of CPT | DT40 Tdp1-/- hTDP1 cells, no CPT, ATP luminescence, 48 h | Potency, µM (top dose mostly 46.2 µM), without a hit: at the highest dose activity change, negative = growth inhibition, hits mostly inhibitors | 420,000 tested, 15% active | AID 686978, 2013; further: potency means the concentration at half of the fitted maximal effect; on the % scale 0 is the no-effect control and ±100 the full control effect; nearly all actives have a fitted effect of over 55% in size
#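 Stably hTDP1-transfected Tdp1-null chicken DT40 cells were treated with library compounds minus camptothecin and grown for at least 48 hr at 37 °C, after which cellular ATP was quantified by luminescence.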
# Starred values were filed as active, the others as inactive; ? = inconclusive; . = not tested or not shown; [ ] = another dose, or the depositor's remark. In the library only some 18% were active in any assay of this set; here they are far more common. Unless noted, the call rests on the fitted dose curve; in most records, active means well fitted curve in the direction sought with a large enough effect; inconclusive means small, poorly fitted or top-dose-only effect, or another doubt; inactive means no such curve, though single readings can be large; an effect the other way counts as inactive or inconclusive.
SMILES,TDP1 block,DT40 TDP1 CPT,TGFb SMAD3 inh,IL1B secr inh,HepG2 tox,TDP1 cell noCPT
O=C(c1cccc(F)c1)N1CCC2(CC1)CCN(c1cccc(-c3ccccc3)c1)CC2,.,?,.,.,.,16.4µM*
Cc1ccc(C)n1-c1nnc(N2CCC(C(=O)Nc3ccccc3Br)CC2)s1,0.0%,?,.,.,-28.1%,16.4µM*
CCOC(=O)[C@@H]1[C@H]2COc3ccccc3[C@H]2N2C(=O)N(c3ccc(Cl)cc3)C(=O)[C@]12C,.,?,-3.8%,-0.2,-2.0%,20.6µM*
O=C(/C=C/c1ccco1)NC(=S)Nc1ccccc1N1CCCC1,2.4%,?,-13.1%,35.0,-23.3%,20.6µM*
Cc1ccc(C(=O)NC(=S)NNC(=O)c2ccccc2)cc1,2.2%,?,-29.9%,45.7,-32.7%,?
CCCCCc1cc(=O)oc2c(C(CCN3CCCCC3)c3ccc4c(c3)OCO4)c(OC)cc(OC)c12 (centres undefined),.,23.1µM*,17.8µM*,-18.3,-93.1%,?
COc1ccc(Cl)cc1NC(=O)C1CC(=O)N(C2CCCCC2)C1 (centres undefined),-4.7%[56.1 µM],-25.2%,-4.7%,1.2,-5.7%,-13.8%
CC(C)CC1C(=O)N(Cc2cn(CCC3OCCO3)nn2)CCS(=O)(=O)N1Cc1ccc(-c2ccncc2)cc1 (centres undefined),.,?,-2.3%,-9.7,-31.4%,23.1µM*
Cc1cc(C(=O)CN2C(=O)C(=O)N(Cc3ccccc3)C2=O)c(C)n1-c1ccc2c(c1)OCCO2,5.0%,14.6µM*,3.7%,24.8,12.6%,20.6µM*
C=CC[C@@H](CC(=O)N(CCO)Cc1ccccc1)C(=O)N[C@@H](COC(=O)[C@@H](CC=C)Cc1ccc(F)cc1)Cc1ccccc1,0.4%,20.6µM*,-13.0%,-68.2*,-4.3%,20.6µM*
COc1cc2ncc(-c3ccccc3)nc2cc1OC,6.1%,20.6µM*,.,.,.,25.1µM*
CC(=O)Nc1ccc(Nc2nc(C)c([N+](=O)[O-])c(Nc3ccccc3)n2)cc1,5.6%,23.1µM*,-10.5%,-24.0,-11.2%,18.4µM*
Cc1ccccc1-c1nc(CN2CCC(C(=O)O)CC2)c(C)o1,0.0%,6.0%,5.1%,-7.0,-4.1%,-6.8%
O=C(Nc1ccccc1OC(=O)c1ccccc1)c1ccccc1,.,?,-9.3%,59.5,-4.6%,29.1µM*
COc1ccccc1NC(=S)N(Cc1ccco1)Cc1cc2ccc(C)c(C)c2[nH]c1=O,8.2%,0.581µM*,?,10.9,2.9%,0.581µM*
Cc1ccc2cc(CN(Cc3ccco3)C(=O)NC3CCCCC3)c(=O)[nH]c2c1C,7.3%,16.4µM*,?,?,0.6%,29.1µM*
O=C(Nc1ccc(Br)cc1F)c1cc(S(=O)(=O)NC2CCCCC2)ccc1F,9.3%,23.1µM*,?,.,-69.9%,20.6µM*
CCOC(=O)C1=C(CS(=O)(=O)c2ccc(C)c(C)c2)NC(=O)NC1c1ccccc1OCC (centres undefined),-1.3%,?,?,.,-29.9%,?
Cn1c(=O)c2cc(NC(=O)NCCc3ccccc3)ccc2n1Cc1ccccc1,.,-29.9%,-4.2%,0.0,0.0%,?
Cc1[nH]c2ccc(C(=O)OCCN(C)C)cc2c1C,-1.0%,-3.7%,23.7%,-2.6,19.7%,-21.8%
Cc1cccc(NC(=O)c2cccc(Cn3cc(Br)c([N+](=O)[O-])n3)c2)c1C,5.9%,?,-32.3%,?,3.3%,20.6µM*
Cc1ccc(S(=O)(=O)N2CCCCC2CCNC(=O)C(=O)NC2CC2)cc1 (centres undefined),-3.3%,?,-0.4%,0.0,11.5%,?
COC(=O)C1CCN(Cc2ccc3c(c2)CN(C(=O)c2ncc(C)[nH]2)CCO3)CC1,.,3.3%[9.04 µM],.,.,.,-12.8%
Cc1onc(-c2ccccc2Cl)c1C(=O)NC1CCCCCC1,.,25.9µM*,0.0%,11.4,4.1%,16.4µM*
CCCOc1ccc(-c2nc3ccccc3c(=O)o2)cc1,.,-0.1%,10.0%,.,-12.2%,4.1%
SMILES,TDP1 block,DT40 TDP1 CPT,TGFb SMAD3 inh,IL1B secr inh,HepG2 tox,TDP1 cell noCPT
Cc1ccc(Cn2ncc3c(N4CCN(CCc5ccccc5)CC4)ncnc32)cc1,2.7%,?,-7.9%,1.9,4.8%,?
C(=N\N1CCN(C2c3ccccc3-c3ccccc32)CC1)/c1ccncc1,7.4%,?,6.2%,-21.2,1.2%,?
CC(=O)N(Cc1cc2ccc(C)c(C)c2n2nnnc12)C1CCCC1,6.0%,.,.,.,.,.
COc1ccccc1N1CCN(C(=O)/C=C/c2ccccc2)CC1,0.0%,?,16.4%,3.9,-15.2%,16.4µM*
COc1ccccc1Sc1nc(-c2ccccn2)ncc1OC,5.9%,10.3µM*,-13.9%,140.6,-9.5%,2.91µM*
CCC/C=C/c1ccc(CN2C(CC(C)C)C(=O)N(Cc3cn(CCC4OCCO4)nn3)CCS2(=O)=O)cc1 (centres undefined),.,?,?,?,-81.4%,?
COC(=O)C1=C(C)[C@@H](O)[C@@H](C)[C@H](c2c(OC)c(OC)c(C)c(OC)c2OC)O1,5.8%[21 µM],.,.,.,.,.
C[C@@H]1CN([C@@H](C)CO)C(=O)c2cc(C#Cc3ccccc3)cnc2O[C@H]1CN(C)C(=O)c1ccccc1F,.,?,-5.3%,?,-33.4%,?
CC1CCN(CCCNS(=O)(=O)c2ccc3c(c2)CCN3C(=O)C2CC2)CC1,0.9%,-22.8%,13.7%,-1.4,8.1%,-8.1%
CC(C)CC(=O)Nc1nc2ccc(S(C)(=O)=O)cc2s1,-3.6%,-20.2%,-15.2%,-0.7,11.2µM*,-6.6%
CSc1ncnc2c1ncn2CCCNCC1CCCO1 (centres undefined),.,7.0%,0.3%,4.2,-9.3%,3.6%
CC(=O)Oc1ccccc1N(C(C)=O)S(=O)(=O)c1cccc([N+](=O)[O-])c1,.,-0.5%,3.3%,70.0,-0.3%,-10.4%
CCOCCCNC(=O)c1cc(Sc2cccc(Cl)c2)nc2ccccc12,0.0%,?,-0.8%,.,-29.1%,14.6µM*
Cc1ccc(-n2nc3c(SCCN4CCOCC4)nnc(C)c3c2C)cc1,5.1%,?,-1.5%,-25.0,-0.6%,?
